# Bioassay records: PubChem BioAssay, National Center for Advancing Translational Sciences (NCATS)
# In the library only some 14% were active in any assay of this set; here they are far more common.
# FBPA Giardia inh = blocks Giardia fructose-bisphosphate aldolase activity; AID 2451; actives 0.71% (n = 290,000); Potency, µM (top dose mostly 59.6 µM), for inactives: at the top dose activity, negative = inhibition, usual class: inhibitors; A8B2U2; purified Giardia FBPA; also: potency is read from the fitted curve at half-maximal effect; nearly all actives have a fitted effect of over 55% in size
# Target sequence (A8B2U2 whole entry, looked up): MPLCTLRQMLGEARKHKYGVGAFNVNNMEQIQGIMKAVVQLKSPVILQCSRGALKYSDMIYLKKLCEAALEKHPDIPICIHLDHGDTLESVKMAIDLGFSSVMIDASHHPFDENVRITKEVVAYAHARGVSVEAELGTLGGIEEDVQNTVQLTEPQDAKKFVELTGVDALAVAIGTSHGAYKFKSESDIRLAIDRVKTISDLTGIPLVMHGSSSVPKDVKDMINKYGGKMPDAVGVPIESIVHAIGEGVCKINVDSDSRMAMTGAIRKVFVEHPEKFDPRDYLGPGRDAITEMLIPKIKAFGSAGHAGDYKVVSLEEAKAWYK
#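 40 nM FBPA preincubated 10 min at RT with compound (up to 57.5 uM final), then substrate plus GAPDH/TPI/NAD/arsenate coupling and diaphorase/resazurin added. Fluorescence read after 20 min at RT, 525/598 nm.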
# Pf growth 96h = P. falciparum growth inhibition at 96 hour, primary screen for plastid delayed-death inhibitors; P. falciparum luciferase reporter growth, 96 h; actives 6.9% (n = 320,000); Potency, µM (highest dose often 28.7 µM), inactives show at the top dose activity change, negative = inhibition, most hits filed as inhibitors; AID 504834; also: potency is read from the fitted curve at half-maximal effect
#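 P. falciparum expressing integrated firefly luciferase, in erythrocytes at 2% hematocrit, 0.05% parasitemia, incubated with compounds 96 h at 37 C, 5% CO2. Growth inhibition read as loss of luminescence; two-generation exposure targets delayed-death apicoplast inhibitors.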
# Sm TGR inh = S. mansoni TGR enzyme inhibition. Q962Y6. purified TGR, DTNB reduction, TNB absorbance 405 nm. Potency, µM (doses to about 114 µM), for the others: at the highest dose activity change, negative = inhibition, usual class: inhibitors. actives 3% (n = 360,000). AID 485364; also: potency is read from the fitted curve at half-maximal effect; nearly all actives have a fitted effect of over 60% in size
#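 Kinetic colorimetric format: TGR-catalysed, NADPH-driven DTNB reduction monitored via TNB absorbance. Enzyme dispensed at 20 nM; compound exposure 15 min at room temperature before reaction start.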
# HCMV antiviral = human cytomegalovirus inhibition. activity change, negative = inhibition, % at 57.5 µM. actives 4.5% (n = 410,000). HFF cells, HCMV-luciferase reporter, 72 h; stronger effect = lower value. AID 1259415; in the data active = activity change below about -60%; inconclusive = no clear call, values can overlap the other calls; inactive = above about -39%
#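 Luciferase read-out from HCMV-luciferase-infected HFFs (MOI 1 PFU/cell) 72 h post infection at 37C; compounds added after 16 h cell attachment; activity normalized between buffer-only basal and Salinomycin (10uM) inhibitor controls.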
# Pf growth 48h = inhibits P. falciparum growth in the first generation, 48 h; P. falciparum luciferase growth in erythrocytes, 48 h; Potency, µM (doses to about 28.7 µM), without a hit: top-dose activity change, negative = inhibition, actives largely listed as inhibitors; actives 5.9% (n = 310,000); also: potency is read from the fitted curve at half-maximal effect
#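 Luciferase-expressing P. falciparum in infected erythrocytes (2% hematocrit, 0.1% parasitemia final) in RPMI 1640/0.5% Albumax were exposed to compound for 48 hours at 37 C, 5% CO2; growth read as luminescence.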
# * hit, by the source's call; u = inconclusive; x = not tested or not shown; + = active, no number; ! = not confirmed by another sample; [ ] = another dose, or the depositor's remark. Unless noted, calls follow the shape of the dose curve; as a rule, active = well fitted curve in the direction sought with a large enough effect; inconclusive = small, poorly fitted or top-dose-only effect, or another doubt; inactive = no such curve, though single readings can be large; an effect the other way counts as inactive or inconclusive. % is scaled to controls: 0 for no effect and ±100 for the full control effect.
SMILES,FBPA Giardia inh,Pf growth 96h,Sm TGR inh,HCMV antiviral,Pf growth 48h
O=S(=O)(Cc1ccccc1)c1nnnn1-c1ccccc1,2.9%,x,x,x,x
CCOc1ccc(S(=O)(=O)N(C)c2ccc(OCC(=O)Nc3nc4ccccc4s3)cc2)cc1,1.2%,u,6.0%,u,0.0%
CCOc1ccc(-c2cc(C(=O)Nc3cc(OC)c(OC)c(OC)c3)[nH]n2)c(C)c1,x,x,x,28.4,x
COc1ccc(OCC(=O)OCC(=O)NCc2ccco2)cc1,-5.9%,-7.1%[5.75 µM],18.8%,109.1,6.8%
COc1cccc(C2Nc3ccc4ccccc4c3C3=C2C(=O)CC(C)(C)C3)c1OCC(=O)O (stereo unspecified),16.7%,u,-9.3%,u,u
CNCCC(Oc1ccc(C(F)(F)F)cc1)c1ccccc1 (stereo unspecified),-4.0%,u,46.2%,31.1,14.7µM*
CC1Oc2ccc(C#N)cc2N(Cc2ccccc2OC(F)(F)F)C1=O (stereo unspecified),x,x,x,-38.0,x
O=C(NCc1cccnc1)c1cc(C2CCCCN2C(=O)c2ccccc2)on1 (stereo unspecified),x,x,x,-14.2,x
C=CCc1ccc(OCCOCCOc2cccc3cccnc23)c(OC)c1,0.1%,u,4.2%,-20.9,u
Cc1cc(C)cc(-n2nnc(C(=O)NCc3ccccc3)c2N)c1,1.1%,u,0.1%,25.2,13.1µM*
CC(=O)Nc1c(C)nn(-c2ccccc2)c1N1CCC(C(=O)Nc2ccccc2F)CC1,x,x,-6.6%,5.6,x
CS(=O)(=O)N(CC(=O)Nc1ccc2c(c1)OCO2)c1ccccc1,-5.7%,5.0%,0.0%,50.1,6.2%
S=c1[nH]c(-c2ccc(Cl)cc2)cs1,13.6%,-3.6%,-4.4%,-62.5*,34.3%
COc1ccc(CNC(=O)C(=O)NCC(c2cccs2)S(=O)(=O)c2ccc(C)cc2)cc1 (stereo unspecified),x,x,39.8µM*,-16.3,x
O=C(Nc1ccc(F)cc1F)c1cccn(Cc2ccccc2)c1=O,-1.1%,81.1%,-5.7%,u,14.7µM*
Cc1cccc(NC(=O)NCc2ccc3[nH]c(C)cc3c2)c1,-8.5%,41.5%,-0.2%,5.9,87.0%
O=C(c1ccccn1)N(Cc1ccco1)C1(C(=O)Nc2ccc(Br)cc2)CCCCC1,x,x,x,-4.3,x
Cc1sc(N2CCN(S(=O)(=O)c3ccc4c(c3)NC(=O)CO4)CC2)nc1-c1ccccc1,x,9.28µM*,-20.8%,45.0,u
COCCNC(=O)C1(C)CCCN(C(=O)c2cc(F)cc(F)c2)C1 (stereo unspecified),x,x,x,-39.8,x
CCOC(=O)N1CCC(N2C(=O)c3ccc(C(=O)NCc4ccc(F)cc4)cc3C2=O)CC1,1.1%,-2.7%,1.1%,-4.6,46.1%
Cc1ccc2c(C)c(C(=O)Nc3nnc(C)s3)oc2c1,-0.1%,x,4.2%,-99.4*,21.3%
COc1ccc(N(CC(=O)NCc2ccc(Cl)cc2)S(=O)(=O)c2c(C)noc2C)cc1,x,8.28µM*,2.2%,u,u
CCc1ccc(NC(=O)CCCOc2cc(=O)n(C)c3ccccc23)cc1,x,x,x,-97.8*,x
COc1ccc(N2C(=O)c3ccc(C(=O)Nc4ccc(NC(C)=O)cc4)cc3C2=O)cc1,-7.5%,-3.6%,0.3%,-7.6,u
CN(c1ccc(Br)cc1)S(=O)(=O)c1ccc2[nH]cc(C(=O)NCCN3CCOCC3)c(=O)c2c1,x,u,-16.2%,u,u
SMILES,FBPA Giardia inh,Pf growth 96h,Sm TGR inh,HCMV antiviral,Pf growth 48h
COc1cccc(NC(=O)Nc2ccc3nc(N4CCN(C)CC4)cc(C)c3c2)c1,x,x,-1.1%,-101.4*,x
COc1ccc(NN=Nc2ccc([N+](=O)[O-])cc2)cc1,-7.4%,112.5%,-31.7%,74.3,190.6%
N=c1oc2ccc3ccccc3c2cc1-c1nnc2n1CCCCC2,-4.5%,9.28µM*,0.0%,-18.7,40.6%
CCOC(CCNC(=O)c1cn(CC(C)C)c(=O)c2c1c1ccccc1n2C)OCC,4.2%,0.522µM*,2.0%,33.3,-16.7%
COc1ccc(C(=O)N/C(=C\c2ccco2)C(=O)OCc2ccco2)cc1,-0.4%,-15.1%,28.2µM*,29.3,7.4%
Cc1ccc(S(=O)(=O)NCCSCc2ccco2)cc1,-2.4%,8.0%,u,-29.3,26.7%
COc1ccc(COC(=O)C2=C(C)NC(=O)NC2c2ccc(O)c(OC)c2)cc1 (stereo unspecified),3.2%,10.4µM*,1.7%,-68.1*,x
Cc1nc2sc(C(c3ccco3)N3CCN(c4ccccc4)CC3)c(O)n2n1 (stereo unspecified),-17.7%,-14.2%,u,-100.0*,-22.7%
Cn1nnc2cc(C(=O)NCc3ccco3)ccc21,-1.7%,x,39.8µM*,-4.7,8.5%
O=S(=O)(c1ccccc1)[C@@]1(c2ccc(Br)cc2)C[C@@H]2ON=C(c3cccc(Br)c3)[C@@H]2C1,x,u,-0.3%,-18.2,9.28µM*
Cc1ccc(-n2c(C)cc(/C=C3/C(=O)NC(=O)N(C)C3=O)c2C)cc1,-0.3%,13.2%,-34.1%,-4.6,-20.3%
CC(C)(C)NC(=O)C(c1ccncc1)N(Cc1ccco1)C(=O)c1ccc(-c2ccccc2)[nH]1 (stereo unspecified),-16.1%,0.3%,10µM*,74.9,u
CCOC(=O)N(C)C[C@H]1OCc2cnnn2CCCC(=O)N([C@@H](C)CO)C[C@H]1C,x,x,x,10.9,x
CSc1ccccc1C(=O)NC(C)c1ccc(-n2ccnc2)cc1 (stereo unspecified),x,u,5.62µM*,-11.9,10.2%
COc1ccccc1C(CNC(=O)c1ccc(C)c(S(=O)(=O)N2CCCCC2)c1)N1CCCC1 (stereo unspecified),x,10.4µM*,-25.0%,-18.0,u
CC1CN(Cc2ccccc2)c2ccccc2NC1=S (stereo unspecified),16.3%,u,-4.5%,-22.8,u
COc1ccc(Cl)cc1S(=O)(=O)NC(C)C(=O)NCc1ccc2c(c1)OCO2 (stereo unspecified),16.8%,-2.4%,-1.4%,-20.1,6.8%
CC(=O)c1cc(NC(=O)c2ccc([N+](=O)[O-])cc2)c(=O)oc1C,-5.9%,11.0%,22.4µM*,-30.2,-13.4%
CCOC(=O)[C@]12CCC=C1N(Cc1ccc3c(c1)OCO3)C(=O)[C@H](CC(=O)N1CCN(C(=O)c3ccco3)CC1)C2,x,x,x,-0.1,x
CCOc1ccc(-c2nonc2NC(=O)c2ccco2)cc1OCC,x,u,-6.2%,27.5,0.37µM*
COC(=O)COc1ccc(C2Nc3c(Cl)ccc(C(=O)O)c3C3C=CCC32)cc1 (stereo unspecified),-19.7%,u,3.55µM*,-75.0*,-25.9%
COc1ccccc1CNC(=O)CSC1=Nc2ccccc2N=C(c2ccc(F)cc2)C1,x,x,-0.6%,-9.0,x
COc1ccc(CCn2c3c(c(=O)[nH]c2=O)C(NC(=O)c2ccccc2OC)(C(F)(F)F)C(=O)N3)cc1OC (stereo unspecified),x,x,2.7%,-4.1,x
O=C(/C=C/c1c(Cl)cccc1Cl)N1CCN(c2ncccn2)CC1,1.3%,x,-6.9%,-8.6,16.7%
CC(NC(=O)c1cc(Br)cs1)C1CCCO1 (stereo unspecified),4.0%,13.1µM*,0.0%,56.1,71.0%
